Reference: PMC7862700, “An all-to-all approach to the identification of sequence-specific readers for epigenetic DNA modifications on cytosine”

Key:
Assay in all cases: DAPPL (digital affinity profiling via proximity ligation, sequencing); 10 mM Tris-HCl pH 7.5, 50 mM NaCl, 1 mM DTT, 4% glycerol, room temperature, 30 min; GST-TFs on glutathione beads, 16-mer random dsDNA library, 0.1% formaldehyde crosslink after washing; high values mean tight binding
Settings in all cases: protein: recombinant; tags: N-terminal GST; dsDNA, one strand shown
FLI1 = target: T1, FLI1 (Homo sapiens, UniProt Q01543 1-452)
T1 sequence: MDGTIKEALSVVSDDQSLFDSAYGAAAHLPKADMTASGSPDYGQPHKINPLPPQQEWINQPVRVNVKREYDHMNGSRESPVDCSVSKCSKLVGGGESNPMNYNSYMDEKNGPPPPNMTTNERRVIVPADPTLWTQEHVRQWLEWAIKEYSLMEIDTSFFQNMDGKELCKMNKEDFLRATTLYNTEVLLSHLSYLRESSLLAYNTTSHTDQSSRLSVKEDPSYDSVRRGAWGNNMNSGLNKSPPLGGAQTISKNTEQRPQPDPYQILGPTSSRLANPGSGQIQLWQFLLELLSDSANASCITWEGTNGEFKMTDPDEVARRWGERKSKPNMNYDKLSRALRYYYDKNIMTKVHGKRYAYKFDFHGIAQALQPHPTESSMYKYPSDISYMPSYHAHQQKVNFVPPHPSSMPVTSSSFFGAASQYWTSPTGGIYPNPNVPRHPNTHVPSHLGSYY
Procedure, shortened: (§1)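 Pools were built from human transcription factors expressed in yeast as GST fusions, captured on glutathione beads and DNA-barcoded, along with a tag-only sample. Incubation with 200 nmole of a 16-mer random double-stranded DNA library lasted 30 min at room temperature in Tris/NaCl/DTT/glycerol buffer, and was followed by washing, 0.1% formaldehyde crosslinking, proximity ligation, PCR amplification and Illumina NextSeq500 sequencing. Binding signal is the quotient of each hexamer's read frequency for a factor and its frequency for the tag-only sample.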

ELK1 = target: T2, ELK1 (Homo sapiens, UniProt P19419 1-428)
T2 sequence: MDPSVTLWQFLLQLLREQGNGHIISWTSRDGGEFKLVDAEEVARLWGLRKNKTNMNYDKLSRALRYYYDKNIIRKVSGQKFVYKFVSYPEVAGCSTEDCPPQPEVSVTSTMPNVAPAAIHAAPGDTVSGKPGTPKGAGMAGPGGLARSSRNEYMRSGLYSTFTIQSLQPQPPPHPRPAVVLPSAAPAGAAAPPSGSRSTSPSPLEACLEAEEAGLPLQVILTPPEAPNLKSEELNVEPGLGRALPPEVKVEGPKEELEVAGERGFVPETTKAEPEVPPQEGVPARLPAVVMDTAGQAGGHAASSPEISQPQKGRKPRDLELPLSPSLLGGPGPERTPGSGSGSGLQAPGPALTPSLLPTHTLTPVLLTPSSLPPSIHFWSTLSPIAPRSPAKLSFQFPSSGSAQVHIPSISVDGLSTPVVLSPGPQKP
Procedure, shortened: as §1

ERG = target: T3, ERG (Homo sapiens, UniProt P11308 1-479)
T3 sequence: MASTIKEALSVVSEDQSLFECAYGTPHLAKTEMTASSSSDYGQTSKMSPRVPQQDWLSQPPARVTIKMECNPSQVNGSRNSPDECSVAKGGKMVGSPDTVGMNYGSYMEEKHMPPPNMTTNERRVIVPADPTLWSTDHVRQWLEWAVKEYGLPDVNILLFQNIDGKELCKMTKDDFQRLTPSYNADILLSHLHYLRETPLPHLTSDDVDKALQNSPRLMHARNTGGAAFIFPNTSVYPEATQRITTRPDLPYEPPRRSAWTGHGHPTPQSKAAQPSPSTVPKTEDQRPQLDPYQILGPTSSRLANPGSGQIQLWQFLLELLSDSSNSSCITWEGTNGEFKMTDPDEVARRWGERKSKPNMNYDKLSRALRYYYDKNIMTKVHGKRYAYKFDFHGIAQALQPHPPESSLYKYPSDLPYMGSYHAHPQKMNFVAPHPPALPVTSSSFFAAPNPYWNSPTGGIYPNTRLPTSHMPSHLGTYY
Procedure, shortened: as §1

EHF = target: T4, EHF (Homo sapiens, UniProt Q9NZC4 1-300)
T4 sequence: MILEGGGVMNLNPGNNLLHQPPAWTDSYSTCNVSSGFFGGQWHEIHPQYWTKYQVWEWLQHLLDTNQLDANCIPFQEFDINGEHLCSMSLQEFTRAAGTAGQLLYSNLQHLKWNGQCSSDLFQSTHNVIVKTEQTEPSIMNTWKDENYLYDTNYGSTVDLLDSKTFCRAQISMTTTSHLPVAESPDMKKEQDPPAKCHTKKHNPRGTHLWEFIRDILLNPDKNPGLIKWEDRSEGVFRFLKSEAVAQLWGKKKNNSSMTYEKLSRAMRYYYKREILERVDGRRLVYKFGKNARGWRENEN
Procedure, shortened: as §1

SPI1 = SPI1 (Homo sapiens, UniProt P17947 1-270)
Procedure, shortened: as §1

SPIB = SPIB (Homo sapiens, UniProt Q01892 1-262)
Procedure, shortened: as §1

FEV = target: T5, FEV (Homo sapiens, UniProt Q99581 1-238)
T5 sequence: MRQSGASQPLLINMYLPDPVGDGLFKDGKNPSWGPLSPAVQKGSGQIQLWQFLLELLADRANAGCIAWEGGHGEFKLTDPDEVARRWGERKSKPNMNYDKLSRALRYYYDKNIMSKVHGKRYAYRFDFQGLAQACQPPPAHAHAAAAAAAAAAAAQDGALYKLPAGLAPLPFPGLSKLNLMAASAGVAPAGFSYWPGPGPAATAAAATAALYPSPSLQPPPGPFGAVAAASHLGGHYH
Procedure, shortened: as §1

ETV5 = ETV5 (Homo sapiens, UniProt P41161 1-510)
Procedure, shortened: as §1

ETV2 = target: T6, ETV2 (Homo sapiens, UniProt O00321 1-342)
T6 sequence: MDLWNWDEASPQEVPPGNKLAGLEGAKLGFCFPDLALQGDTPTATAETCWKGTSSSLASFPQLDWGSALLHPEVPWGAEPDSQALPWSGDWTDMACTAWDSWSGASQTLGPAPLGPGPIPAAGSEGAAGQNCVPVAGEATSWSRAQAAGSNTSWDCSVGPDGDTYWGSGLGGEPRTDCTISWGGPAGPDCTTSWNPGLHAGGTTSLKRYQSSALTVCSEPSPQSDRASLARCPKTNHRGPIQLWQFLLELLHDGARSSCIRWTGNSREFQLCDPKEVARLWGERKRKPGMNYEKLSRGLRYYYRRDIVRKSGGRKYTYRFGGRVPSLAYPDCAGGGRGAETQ
Procedure, shortened: as §1

ELF3 = target: T7, ELF3 (Homo sapiens, UniProt P78545 1-371)
T7 sequence: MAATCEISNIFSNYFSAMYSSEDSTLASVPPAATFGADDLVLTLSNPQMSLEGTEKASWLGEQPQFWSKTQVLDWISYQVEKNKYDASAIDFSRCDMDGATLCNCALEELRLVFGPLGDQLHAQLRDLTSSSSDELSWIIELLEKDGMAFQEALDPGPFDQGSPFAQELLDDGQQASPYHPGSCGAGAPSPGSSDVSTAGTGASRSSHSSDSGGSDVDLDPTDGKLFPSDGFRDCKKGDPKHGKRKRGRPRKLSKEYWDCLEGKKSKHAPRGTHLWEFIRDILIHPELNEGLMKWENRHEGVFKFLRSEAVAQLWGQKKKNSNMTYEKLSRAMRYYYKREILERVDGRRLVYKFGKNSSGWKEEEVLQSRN
Procedure, shortened: as §1

ETV1 = ETV1 (Homo sapiens, UniProt P50549 1-477)
Procedure, shortened: as §1

ETV3L = target: T8, ETV3L (Homo sapiens, UniProt Q6ZN32 1-361)
T8 sequence: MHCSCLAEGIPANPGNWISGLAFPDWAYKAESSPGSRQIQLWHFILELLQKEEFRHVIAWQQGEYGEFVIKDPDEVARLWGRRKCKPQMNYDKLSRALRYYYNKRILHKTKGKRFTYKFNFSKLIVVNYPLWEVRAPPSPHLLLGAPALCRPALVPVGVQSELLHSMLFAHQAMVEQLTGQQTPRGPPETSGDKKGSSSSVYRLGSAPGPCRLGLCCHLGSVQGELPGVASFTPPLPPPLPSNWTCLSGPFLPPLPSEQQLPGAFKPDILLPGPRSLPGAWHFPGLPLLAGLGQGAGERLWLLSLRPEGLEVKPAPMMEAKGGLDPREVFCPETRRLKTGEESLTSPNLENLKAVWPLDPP
Procedure, shortened: as §1

ETS2 = target: T9, ETS2 (Homo sapiens, UniProt P15036 1-469)
T9 sequence: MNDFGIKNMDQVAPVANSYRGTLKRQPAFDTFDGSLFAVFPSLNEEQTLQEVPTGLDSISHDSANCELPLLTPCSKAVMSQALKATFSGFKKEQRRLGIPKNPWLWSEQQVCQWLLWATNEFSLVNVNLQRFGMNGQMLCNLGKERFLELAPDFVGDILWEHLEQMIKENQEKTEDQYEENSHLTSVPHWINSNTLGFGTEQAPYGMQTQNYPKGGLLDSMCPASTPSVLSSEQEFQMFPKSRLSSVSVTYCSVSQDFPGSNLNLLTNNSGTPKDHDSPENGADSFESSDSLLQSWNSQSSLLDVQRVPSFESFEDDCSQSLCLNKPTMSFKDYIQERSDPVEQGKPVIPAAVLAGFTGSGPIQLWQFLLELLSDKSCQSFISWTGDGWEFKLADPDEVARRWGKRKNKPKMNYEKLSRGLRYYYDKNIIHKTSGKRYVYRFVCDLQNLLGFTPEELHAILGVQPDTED
Procedure, shortened: as §1

ETV7 = target: T10, ETV7 (Homo sapiens, UniProt Q9Y603 1-341)
T10 sequence: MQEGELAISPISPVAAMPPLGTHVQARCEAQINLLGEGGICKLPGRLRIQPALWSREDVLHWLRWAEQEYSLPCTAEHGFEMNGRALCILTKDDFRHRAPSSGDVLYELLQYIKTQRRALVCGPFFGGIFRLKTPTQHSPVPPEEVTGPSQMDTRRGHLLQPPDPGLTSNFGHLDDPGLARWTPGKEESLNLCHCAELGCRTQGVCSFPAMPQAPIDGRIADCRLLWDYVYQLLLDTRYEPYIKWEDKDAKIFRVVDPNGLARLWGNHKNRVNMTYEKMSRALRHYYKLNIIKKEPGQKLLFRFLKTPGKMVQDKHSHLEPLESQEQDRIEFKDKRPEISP
Procedure, shortened: as §1

ETV3 = target: T11, ETV3 (Homo sapiens, UniProt P41162-2 1-143)
T11 sequence: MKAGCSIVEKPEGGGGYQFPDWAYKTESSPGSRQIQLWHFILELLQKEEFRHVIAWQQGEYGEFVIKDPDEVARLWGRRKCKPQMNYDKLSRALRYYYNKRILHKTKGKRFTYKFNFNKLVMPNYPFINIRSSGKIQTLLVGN
Procedure, shortened: as §1

ETV6 = ETV6 (Homo sapiens, UniProt P41212 1-452)
Procedure, shortened: as §1

GABPA = target: T12, GABPA (Homo sapiens, UniProt Q06546 1-454)
T12 sequence: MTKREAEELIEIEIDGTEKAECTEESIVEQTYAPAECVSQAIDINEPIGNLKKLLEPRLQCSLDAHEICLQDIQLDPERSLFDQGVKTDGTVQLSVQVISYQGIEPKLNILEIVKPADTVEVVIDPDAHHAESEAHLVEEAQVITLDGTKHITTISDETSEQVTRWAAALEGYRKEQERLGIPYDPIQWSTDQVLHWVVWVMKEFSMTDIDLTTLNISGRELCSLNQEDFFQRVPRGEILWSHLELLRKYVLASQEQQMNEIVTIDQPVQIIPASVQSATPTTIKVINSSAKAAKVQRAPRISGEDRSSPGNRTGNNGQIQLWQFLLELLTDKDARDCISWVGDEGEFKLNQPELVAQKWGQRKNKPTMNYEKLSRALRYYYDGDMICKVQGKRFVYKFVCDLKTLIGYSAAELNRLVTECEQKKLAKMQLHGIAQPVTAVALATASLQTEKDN
Procedure, shortened: as §1

ELF4 = ELF4 (Homo sapiens, UniProt Q99607 1-663)
Procedure, shortened: as §1

Sequence of SPIB (Q01892 whole entry): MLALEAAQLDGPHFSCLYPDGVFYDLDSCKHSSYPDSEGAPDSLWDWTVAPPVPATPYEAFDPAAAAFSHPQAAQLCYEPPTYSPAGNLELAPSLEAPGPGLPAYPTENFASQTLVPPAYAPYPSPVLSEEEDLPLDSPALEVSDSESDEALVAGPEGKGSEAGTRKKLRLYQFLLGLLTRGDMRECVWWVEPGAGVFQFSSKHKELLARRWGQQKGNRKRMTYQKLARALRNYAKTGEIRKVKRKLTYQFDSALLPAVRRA
Sequence of ETV5 (P41161 whole entry): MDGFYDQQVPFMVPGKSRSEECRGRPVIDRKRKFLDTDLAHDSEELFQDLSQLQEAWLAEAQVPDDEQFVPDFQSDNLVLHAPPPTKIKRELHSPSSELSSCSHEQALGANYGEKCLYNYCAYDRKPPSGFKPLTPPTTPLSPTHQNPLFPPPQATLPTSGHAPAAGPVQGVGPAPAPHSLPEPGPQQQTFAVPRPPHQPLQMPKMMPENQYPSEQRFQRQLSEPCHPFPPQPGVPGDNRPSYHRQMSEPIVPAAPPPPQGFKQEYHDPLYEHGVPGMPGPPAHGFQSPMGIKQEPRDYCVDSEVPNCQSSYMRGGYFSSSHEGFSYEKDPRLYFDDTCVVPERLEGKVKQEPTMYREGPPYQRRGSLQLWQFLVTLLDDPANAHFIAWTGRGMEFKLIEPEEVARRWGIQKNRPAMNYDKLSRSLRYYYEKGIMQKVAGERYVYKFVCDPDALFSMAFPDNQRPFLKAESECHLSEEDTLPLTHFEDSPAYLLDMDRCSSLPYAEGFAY
Sequence of ETV1 (P50549 whole entry): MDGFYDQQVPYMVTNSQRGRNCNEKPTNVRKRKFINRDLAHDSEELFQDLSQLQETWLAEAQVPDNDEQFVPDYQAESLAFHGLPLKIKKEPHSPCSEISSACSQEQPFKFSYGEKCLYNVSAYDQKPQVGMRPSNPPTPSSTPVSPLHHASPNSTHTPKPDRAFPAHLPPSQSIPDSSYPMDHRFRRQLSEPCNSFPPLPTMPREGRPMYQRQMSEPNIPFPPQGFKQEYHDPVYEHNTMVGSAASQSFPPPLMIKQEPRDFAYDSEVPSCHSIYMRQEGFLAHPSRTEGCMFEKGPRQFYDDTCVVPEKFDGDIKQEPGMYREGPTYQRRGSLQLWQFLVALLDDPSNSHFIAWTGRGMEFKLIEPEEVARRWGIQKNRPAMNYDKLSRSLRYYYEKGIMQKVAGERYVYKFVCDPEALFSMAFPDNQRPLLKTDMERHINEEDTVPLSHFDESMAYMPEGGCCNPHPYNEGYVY
Sequence of ELF4 (Q99607 whole entry): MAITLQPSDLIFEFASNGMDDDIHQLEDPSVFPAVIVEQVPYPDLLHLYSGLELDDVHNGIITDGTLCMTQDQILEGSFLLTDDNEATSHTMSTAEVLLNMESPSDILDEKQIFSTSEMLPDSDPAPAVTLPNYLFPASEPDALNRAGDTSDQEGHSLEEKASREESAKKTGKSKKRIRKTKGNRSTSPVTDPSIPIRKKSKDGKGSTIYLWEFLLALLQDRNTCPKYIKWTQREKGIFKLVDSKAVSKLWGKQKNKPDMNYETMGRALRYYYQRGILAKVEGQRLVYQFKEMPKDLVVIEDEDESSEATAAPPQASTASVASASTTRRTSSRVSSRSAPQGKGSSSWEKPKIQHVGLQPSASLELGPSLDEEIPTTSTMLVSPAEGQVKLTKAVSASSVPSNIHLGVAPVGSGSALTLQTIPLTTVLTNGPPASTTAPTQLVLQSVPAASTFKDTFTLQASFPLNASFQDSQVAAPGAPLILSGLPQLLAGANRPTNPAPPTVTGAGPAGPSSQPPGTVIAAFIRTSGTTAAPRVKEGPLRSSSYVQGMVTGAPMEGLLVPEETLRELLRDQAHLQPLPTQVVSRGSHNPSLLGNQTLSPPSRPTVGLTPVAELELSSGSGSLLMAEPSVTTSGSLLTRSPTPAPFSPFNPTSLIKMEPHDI
Sequence of ETV6 (P41212 whole entry): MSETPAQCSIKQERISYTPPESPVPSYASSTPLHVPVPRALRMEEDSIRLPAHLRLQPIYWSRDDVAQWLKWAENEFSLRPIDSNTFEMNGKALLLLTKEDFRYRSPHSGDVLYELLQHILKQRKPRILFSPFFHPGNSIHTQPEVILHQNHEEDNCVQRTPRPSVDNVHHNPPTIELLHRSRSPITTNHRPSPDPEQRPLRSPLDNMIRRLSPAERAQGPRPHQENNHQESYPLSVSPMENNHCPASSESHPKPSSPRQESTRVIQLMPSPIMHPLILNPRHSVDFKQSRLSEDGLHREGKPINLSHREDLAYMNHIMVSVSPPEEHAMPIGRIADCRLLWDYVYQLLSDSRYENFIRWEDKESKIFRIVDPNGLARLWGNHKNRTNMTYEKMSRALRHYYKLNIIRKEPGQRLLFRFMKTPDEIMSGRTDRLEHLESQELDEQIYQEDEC

Sequence	binding signal (FLI1)	binding signal (ELK1)	binding signal (ERG)	binding signal (EHF)	binding signal (SPI1)	binding signal (SPIB)	binding signal (FEV)	binding signal (ETV5)	binding signal (ETV2)	binding signal (ELF3)	binding signal (ETV1)	binding signal (ETV3L)	binding signal (ETS2)	binding signal (ETV7)	binding signal (ETV3)	binding signal (ETV6)	binding signal (GABPA)	binding signal (ELF4)
AACGGA	1.05 fold enrichment (6-mer frequency, TF over GST control)	1.08 fold enrichment (6-mer frequency, TF over GST control)	1.18 fold enrichment (6-mer frequency, TF over GST control)	1.13 fold enrichment (6-mer frequency, TF over GST control)	1.15 fold enrichment (6-mer frequency, TF over GST control)	1.07 fold enrichment (6-mer frequency, TF over GST control)	1.35 fold enrichment (6-mer frequency, TF over GST control)	1.1 fold enrichment (6-mer frequency, TF over GST control)	1.02 fold enrichment (6-mer frequency, TF over GST control)	1.03 fold enrichment (6-mer frequency, TF over GST control)	1.11 fold enrichment (6-mer frequency, TF over GST control)	1.01 fold enrichment (6-mer frequency, TF over GST control)	1.15 fold enrichment (6-mer frequency, TF over GST control)	1.01 fold enrichment (6-mer frequency, TF over GST control)	1.08 fold enrichment (6-mer frequency, TF over GST control)	1.2 fold enrichment (6-mer frequency, TF over GST control)	–	–
CGGATC	1.04 fold enrichment (6-mer frequency, TF over GST control)	–	1.05 fold enrichment (6-mer frequency, TF over GST control)	1.02 fold enrichment (6-mer frequency, TF over GST control)	–	1.01 fold enrichment (6-mer frequency, TF over GST control)	–	1.03 fold enrichment (6-mer frequency, TF over GST control)	1.03 fold enrichment (6-mer frequency, TF over GST control)	–	–	–	–	–	1.06 fold enrichment (6-mer frequency, TF over GST control)	–	1.04 fold enrichment (6-mer frequency, TF over GST control)	1.01 fold enrichment (6-mer frequency, TF over GST control)
